Compound activity deposited in PubChem by National Center for Advancing Translational Sciences (NCATS).
SARS PLpro yeast: qHTS of Yeast-based Assay for SARS-CoV PLP; Potency, µM (highest dose often 32.9 µM), for the others: at the top dose activity, positive = growth rescue, usual class: activators; S. cerevisiae expressing SARS-CoV PLpro, growth rescue; hit rate 0.19% among 330,000; note: potency is the fitted concentration of half-maximal effect; 0% is about no effect; nearly all actives have a fitted effect of over 55% in size
Shiga toxin inh: A qHTS for Small Molecule Inhibitors of Shiga Toxin | inhibition, % at 38.7 µM | AID 2315, 2010 | hit rate 9.2% among 290,000 | Vero cells, Shiga toxin protein synthesis inhibition reporter; in the data active = inhibition mostly above about 28%, no sharp cut-off; inactive = mostly below about 43%; note: 0% is about no effect
Cycloheximide cs: Cycloheximide Counterscreen for Small Molecule Inhibitors of Shiga Toxin; cell reporter, cycloheximide protein synthesis inhibition counterscreen; max response, %; hit rate 12% among 300,000; AID 2314, 2010; in the data active = max response mostly above about 13%, no sharp cut-off; inactive = mostly below about 14%; note: read at 38.3 µM for the half of the compounds with a filed dose; 0% is about no effect
NS1 inh: qHTS Assay for Inhibitors of Influenza NS1 Protein Function. Potency, µM (doses to about 46.1 µM), for the others: top-dose activity, positive = more growth. hit rate 0.4% among 270,000. AID 2326, 2010; note: potency is the fitted concentration of half-maximal effect; actives are rising curves; nearly all actives have a fitted effect of over 50% in size
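Read-out: OD600 growth recovery of NS1-expressing budding yeast. Cells grown overnight at 30C in -URA glucose medium, washed, resuspended and diluted 1:100 in 2% galactose assay medium, pH 6.0. Same strain lacking NS1 served as positive control.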
Starred values were filed as active, the others as inactive; ? = inconclusive; / = no result given; + = active, no number. An excerpt weighted towards active compounds, which were near 12% of everything screened. Unless noted, calls come from the whole dose curve.

SMILES	SARS PLpro yeast	Shiga toxin inh	Cycloheximide cs	NS1 inh
c1ccc(CCCNc2ncnc3nc[nH]c23)cc1	-6.5%	36.6	27.1*	-84.7%
CN(CC(=O)NNC(=O)CCNS(=O)(=O)c1ccccc1)S(=O)(=O)c1ccc(Cl)cc1	1.9%	/	/	/
COc1ccc(C2=NN(C(=O)c3ccco3)C(c3ccco3)C2)cc1OC (stereo not drawn)	3.6%	41.1*	13.9*	1.9%
Cc1ccc2nc3cc([N+](=O)[O-])cc([N+](=O)[O-])c3cc2c1	-22.9%	134.2*	67.6*	/
CC(C)(C)n1ncc2c(=O)n(CC(=O)Nc3ccccc3)cnc21	-1.4%	16.8	11.5	-3.0%
COc1cc(/C=C(\C#N)c2nc3ccccc3[nH]2)c([N+](=O)[O-])cc1OCc1ccccc1	-7.2%	25.6	-0.4	19.8%
COc1ccc2oc(C(=O)Nc3ccc(C)cn3)c(C)c2c1	-1.2%	/	/	/
COC(=O)CC(NC(=O)CN1CCN(c2ccc(F)cc2)CC1)c1cccc(F)c1 (stereo not drawn)	9.5%	-9.6	-1.5	-8.7%
COc1ccc(C(=O)Nn2c(SCc3ccc([N+](=O)[O-])cc3)nc3ccccc3c2=O)cc1	1.0%	82.1*	25.4*	?
CCOC(=O)c1sc2nc(C)cc(C)c2c1NC(=O)c1ccco1	-0.4%	4.7	-2.3	-15.4%
CC(C)n1nnnc1SCC(=O)NCCc1ccccc1	1.5%	30.3	15.9*	1.4%
CC(=O)NCCCC[C@H](NC(=O)OC(C)(C)C)C(=O)Nc1ccc2c(C(F)(F)F)cc(=O)oc2c1	/	-4.0	-3.1	/
COc1cccc(OC)c1C(=O)Nc1ccc2nc(C)c(C)nc2c1	-2.2%	14.5	8.6	-9.8%
Cc1ccc(CNC(=O)COc2ccc(C(=O)c3ccc(F)cc3)cc2)cc1	1.2%	-1.7	-0.5	4.0%
CN(C)Cc1c(C(=O)N/N=C/c2cccs2)nnn1-c1nonc1N	7.3%	-16.6	-0.9	5.1%
Cc1ccc(Nc2nc(CSc3nnc(-c4ccc(F)cc4)n3C)cs2)cc1	-0.1%	123.5*	31.6*	-18.0%
O=C(Nc1ccc(F)c(F)c1)NC1CCCCC1	-3.6%	50.0*	30.3*	-51.1%
Cc1ccc(NS(=O)(=O)c2ccc(NC(=O)c3cccs3)cc2)cc1	0.2%	-0.7	-1.8	5.0%
Clc1ccccc1-c1nnc2sc(-c3cccs3)nn12	22.4µM*	2.5	1.1	-34.5%
CCCN(C(=O)c1ccco1)c1nnc(-c2ccccc2C)s1	-4.3%	131.7*	93.6*	-8.4%
Cc1csc(SCC(=O)NC(C)c2ccccc2)n1 (stereo not drawn)	-1.5%	36.3	18.6	/
CCOC(=O)c1sc(Nc2ccccc2Cl)nc1C	-3.6%	87.6*	41.7*	-38.6%
Cc1ccc(O)c(NC(=O)c2ccc3c(c2)C(=O)N(CC(C)C)C3=O)c1	-3.1%	/	33.2*	6.2%
O=C(c1cc(COc2c(F)cccc2F)on1)N1C[C@H]2CC[C@H]1C2	3.6%	102.6*	76.2*	-18.9%
CCCCCCn1c(Br)nc2c1c(=O)n(C)c(=O)n2C	1.5%	-4.7	-1.9	-1.5%
SMILES	SARS PLpro yeast	Shiga toxin inh	Cycloheximide cs	NS1 inh
C/C(=N\NC(=O)c1ccc(Cl)c(Cl)c1)c1ccccn1	1.8%	5.4	8.4	-12.6%
COc1cc(/C=C2/C(=N)N3N=C(CC(=O)N4CCOCC4)SC3=NC2=O)ccc1OCc1ccccc1F	/	42.7	26.3*	17.1%
Oc1ccc(/C=N/Nc2ncc(Cl)cc2Cl)cc1	-3.7%	111.3*	50.3*	-7.5%
O=C(Cc1ccccc1[N+](=O)[O-])N1CCN(c2ccc(F)cc2)CC1	-0.4%	12.0	8.1	/
O=c1c(-c2cc3ccccc3o2)[n+]([O-])c2ccccc2n1OCc1ccccn1	-28.4%	101.4*	47.7*	3.1%
COc1ccc(C(=O)O/N=C(\N)Cc2cccs2)cc1OC	0.4%	-19.3	-4.5	10.8%
COc1ccccc1NC1=CC(=O)CC(c2ccccc2)C1 (stereo not drawn)	-5.9%	-1.6	-2.8	17.2%
CCOC(=O)CSc1nc2ccc(NC(C)=O)cc2s1	-1.8%	-13.0	-5.1	-3.6%
O=C1N=C(N2CCCCC2)SC1=C1CCCC1	-0.9%	45.3*	26.1*	-15.1%
O=C(NCC(=O)N1CCc2ccccc2C1)c1ccccc1Cl	-1.7%	70.9*	22.0*	-4.2%
CN(C)/C=C(\C#N)C(=O)N/N=C/c1ccccc1	0.7%	96.1	27.5*	/
O=C(Nc1nc2ccccc2s1)c1ccc(N2CCCCC2)c([N+](=O)[O-])c1	?	102.4*	44.9*	18.9%
c1ccc2[nH]c(NC3=NCCC3)nc2c1	0.1%	-13.1	-1.2	1.7%
c1cncc(CN=C2Nc3ccccc3CS2)c1	0.6%	51.0	15.9	/
Cc1cc(N/N=C2\CC(C)CC(C)(C)C2)nc2ccccc12 (stereo not drawn)	-0.6%	27.1*	35.2*	/
Cc1ccc(NC(=O)CN2CCN(Cc3ccccc3)CC2)cc1F	0.2%	-4.0	-2.8	-0.7%
CC1CCN(C(=O)CNC(=O)c2cccc(OC(F)F)c2)CC1	2.4%	48.8*	18.3*	/
CCOC(=O)N1CCN(c2ncnc3c2cnn3-c2ccc(OC)cc2)CC1	4.3%	5.1	-1.4	-5.7%
Cc1occc1-c1nnc(SCC(=O)O)n1-c1ccccc1	1.1%	2.3	-6.7	14.1%
O=Cc1ccc(-c2nc3ccccc3s2)o1	-4.0%	60.6*	29.1*	-35.0%
O=C(O)C[C@H](S)C(=O)O	/	/	/	-3.8%
CCc1nc(N2CCN(C(=O)CCl)CC2)c2c3c(sc2n1)CC(C)CC3 (stereo not drawn)	-0.8%	35.9	10.9*	-121.6%
C/C(=N\Nc1ccc2nncn2n1)c1cccs1	-1.2%	20.9	40.6*	-7.7%
Cc1ccc(-c2cnc(-c3ccccc3C(=O)O)o2)cc1	0.5%	61.3*	28.9*	-25.5%
Cc1ccc(S(=O)(=O)/N=C(/Sc2ccccc2C(=O)O)c2ccccc2)cc1	2.7%	-3.7	-10.8	14.5%
SMILES	SARS PLpro yeast	Shiga toxin inh	Cycloheximide cs	NS1 inh
Cc1ccc(CC(=O)Nc2cc([N+](=O)[O-])ccc2F)cc1	0.9%	-13.4	1.9	-5.3%
Cc1ccc(NS(=O)(=O)c2ccc(C(=O)NCc3cccnc3)cc2)cc1	?	75.9*	55.0*	-2.0%
CCc1nnc(NC(=O)CSc2nc3c(C)cccc3[nH]2)s1	21.4%	-4.9	0.8	8.0%
COc1cc(/C=N/N=C2/SCC(=O)N2c2ccc(O)cc2)ccc1O	0.6%	7.6	-1.5	/
Cc1ccc(NC(=S)c2ccc(N(C)C)cc2)cc1	5.0%	78.3*	53.1*	-9.4%
Cc1cc(Nc2cccc(C(=O)O)c2)n2ncnc2n1	1.7%	19.3*	13.5*	-1.1%
COc1cccc(Nc2nc(C)cc(C)c2C(N)=O)c1	1.6%	-4.6	1.9	15.7%
Cc1[nH][nH]c(=O)c1C=NCc1ccc(Cl)cc1	2.5%	1.2	-5.0	/
COC(=O)c1cc(OC)c(OC)cc1NC(=S)N1CCN(Cc2ccccc2)CC1	7.9%	-10.0	-1.8	9.2%
CNC(=O)CO/N=C/c1ccc(N(C)C)cc1	0.5%	28.9*	21.6*	/
O=C(Oc1oc(-c2ccco2)nc1C=Nc1ccc(Cl)cc1)c1ccco1	-14.1%	50.5*	23.1*	-23.7%
O=C(Nn1cnnc1)c1ccccc1Cl	3.6%	-19.0	-3.3	?
Cc1ccc(-c2nc(CN(Cc3cnn(C)c3)C(C)C)c(C)o2)o1	1.1%	-8.6	-0.2	4.8%
CC(C)(C)n1ncc2c(=O)n(CC(=O)NC3CCCCC3)cnc21	-8.9%	84.8*	34.7*	1.4%
COc1c(-c2ccc([N+](=O)[O-])cc2[N+](=O)[O-])c(=O)n(C)c(=O)n1C	0.8%	9.8	-3.4	5.8%
